Source: PubChem BioAssay
In the library only some 7.4% were active in any assay of this set; here they are far more common.
ELG1 genotoxic = induces genotoxicity in HEK293T cells with luciferase-tagged ELG1; HEK293T ELG1-luciferase reporter, luminescence, 16 h; Potency, µM (top dose mostly 46 µM), inactives show at the highest dose activity change, positive = activation, usual class: activators; hit rate 1.3% among 330,000; AID 504466; note: % of control where 0% means no effect; nearly all actives have a fitted effect of over 60% in size
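Screening used a luciferase reporter fused to human ELG1 in HEK293T cells. Luminescence was read on a CCD plate imager after 16 hr exposure and 30 min ONE-Glo incubation.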
FLuc counter = inhibits or activates purified firefly luciferase, miR-21 counter-screen. P08659. purified FLuc, Km substrates, luminescence inhibition. Potency, µM (titrated, usually from 57.5 µM), inactives show at the highest dose activity change, negative = inhibition, actives largely listed as inhibitors. hit rate 6.9% among 360,000;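 note: plate controls were vehicle for no effect and reference inhibitor for full effect; nearly all actives have a fitted effect of over 55% in size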
Target sequence (P08659 whole entry, looked up): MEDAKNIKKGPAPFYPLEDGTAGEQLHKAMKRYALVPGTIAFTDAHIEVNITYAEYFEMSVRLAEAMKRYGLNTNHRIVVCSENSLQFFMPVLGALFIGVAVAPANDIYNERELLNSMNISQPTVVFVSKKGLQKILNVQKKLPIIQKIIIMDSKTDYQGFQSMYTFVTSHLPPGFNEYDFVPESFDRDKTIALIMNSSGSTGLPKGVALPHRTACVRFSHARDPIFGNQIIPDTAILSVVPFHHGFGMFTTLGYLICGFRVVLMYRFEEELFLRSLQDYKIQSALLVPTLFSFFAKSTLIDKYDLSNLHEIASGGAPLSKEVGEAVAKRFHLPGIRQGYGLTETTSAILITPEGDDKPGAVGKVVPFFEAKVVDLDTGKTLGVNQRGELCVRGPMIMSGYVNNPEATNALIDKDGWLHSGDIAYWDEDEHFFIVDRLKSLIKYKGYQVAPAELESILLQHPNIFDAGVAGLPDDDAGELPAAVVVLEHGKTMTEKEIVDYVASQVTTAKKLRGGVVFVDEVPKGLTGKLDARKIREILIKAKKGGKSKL
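Biochemical qHTS of compounds, final roughly 60 µM downward over six points, against 10 nM purified firefly luciferase using Km concentrations of substrates (10 uM D-luciferin, 10 uM ATP) in Tris acetate pH 7.5 buffer; luminescence output.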
SMN2 splice up = increases expression of the SMN2 splice variant. HEK293 SMN2-luciferase splicing reporter, luminescence, 30-36 h. Potency, µM (doses to about 46.1 µM), inactives show at the top dose activity change, positive = activation, most hits filed as activators. hit rate 2.8% among 210,000; note: % of control where 0% means no effect; nearly all actives have a fitted effect of over 55% in size
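qHTS luciferase splicing reporter: luminescence rises when SMN2 exon 7 is included in transfected HEK293 cells. Compound exposure lasted 30-36 h at 37C, with 4.5 mM final sodium butyrate as control, followed by a ONE-Glo read.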
NPC1 prom act = activates the NPC1 promoter; Huh7 NPC1 promoter luciferase reporter, 24 h; Potency, µM (highest dose often 9.22 µM), for the others: at the top dose activation, actives largely listed as activators; hit rate 2.4% among 320,000; note: % of control where 0% means no effect; nearly all actives have a fitted effect of over 60% in size
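Huh7 reporter cells (NPC1 promoter driving luciferase) are dosed with compound for 24 h at 37 °C, 5% CO2; luciferase detection reagent is then added and luminescence measured after 10 min at ambient temperature.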
Rab9 prom act = activates the Rab9 promoter; AID 485297; Huh7 Rab9 promoter-luciferase reporter, luminescence, 24 h; hit rate 2.8% among 320,000; Potency, µM (doses to about 9.22 µM), for the others: at the top dose activation, negative = inhibition, usual class: activators; note: % of control where 0% means no effect; nearly all actives have a fitted effect of over 60% in size
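Huh7 cells stably carrying Rab9 promoter–luciferase reporter, plated 1500 cells/well, compound added after 2 h and incubated 24 h at 37 °C; luciferase luminescence then read after 10 min with detection reagent.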
Numbers without * were called inactive; ? = inconclusive; / = no result shown; [ ] = dose if it differs, or a comment. Calls come from the whole dose curve; as a rule, active = well fitted curve in the direction sought with a large enough effect; inconclusive = small, poorly fitted or top-dose-only effect, or another doubt; inactive = no such curve, though single readings can be large; an effect the other way counts as inactive or inconclusive. Potency is the fitted concentration of half-maximal effect.

SMILES	ELG1 genotoxic	FLuc counter	SMN2 splice up	NPC1 prom act	Rab9 prom act
COc1ccc(C(=O)Oc2ccc(C(=S)N3CCOCC3)cc2)cc1	0.2%	21.3µM*	/	-3.1%	-3.9%
Cc1ccc(CNC(=O)COC(=O)c2cc(C)oc2C)cc1	1.8%	/	/	0.4%	-3.2%
CCN(CC)CCCn1c2c(c(SCC(=O)Nc3ccc4c(c3)OCO4)nc1=O)CCC2	-3.1%	2.9%	/	10.0%	-6.9%
NNC(=O)c1ccc(OCc2nc3ccccc3[nH]2)cc1	/	/	-15.3%[9.22 µM]	/	/
COc1ccc(/C=N/Nc2nc3ccccc3[nH]2)c(OC)c1OC	?	1.51µM*	/	?	?
CSc1ccccc1OCc1cc(C(=O)N(C)Cc2ccc(C)o2)no1	?	16.9µM*	/	?	3.98µM*
Cc1cc(NC(=O)CC2CCCC2)ccc1Br	?	19µM*	/	-29.7%	?
COc1cc(OC)c(NC(=O)CCCn2nc(C)c3sc4ccccc4c3c2=O)cc1Cl	/	13.5µM*	/	/	/
O=C(O)c1ccc(S(=O)(=O)c2ccc(Sc3ccc(C(=O)O)c(C(=O)O)c3)cc2)cc1	0.0%	10.7µM*	12.9%	-6.6%	-7.5%
CC1(C)COC(c2coc3ccccc3c2=O)OC1	?	16.9µM*	?	28.8%	26.9%
CNC[C@H]1Oc2ccc(NC(=O)Cc3cn(C)c4ccccc34)cc2CC(=O)N([C@@H](C)CO)C[C@H]1C	-1.4%	/	/	/	/
CNc1nn(-c2cccc(Cl)c2)nc1N	11.2µM*	23.9µM*	?	?	?
CN1C(=O)C(C(=O)Nc2ccccc2F)c2ccccc21 (stereo not given)	-1.4%	19µM*	8.0%	-0.1%	3.4%
COC(=O)CC1Oc2ccccc2-n2cc(-c3ccc(Cl)cc3)nc21 (stereo not given)	/	3.9%	?	/	/
Cc1nn(-c2ccc3ccccc3c2)c(=O)c2ccccc12	?	12µM*	/	2.4%	?
COc1ccc2occ(C(C)=O)c2c1	-1.3%	-2.2%	-19.0%	1.6%	-1.3%[1.84 µM]
O=C(O)c1ccc(-c2ccccc2)[nH]1	-2.3%	6.1%	-16.0%	-2.8%	-9.7%
Cn1c(=O)nc2n(-c3ccc(Cl)c(Cl)c3)c3cc(Cl)ccc3cc-2c1=O	/	-1.5%	-5.8%	/	/
O=C(O)c1ccccc1CSc1nc2ccccc2[nH]1	?	10.7µM*	/	?	?
C[C@@H]1CC2(OC3C[C@@]4(C)C5=CC[C@H]6C(C)(C)C(O[C@@H]7OC[C@@H](O)[C@H](O)[C@H]7O)CC[C@@]67C[C@@]57CC[C@]4(C)C31)OC(O)C1(C)OC21 (stereo not given in full)	/	/	2.1%	/	/
CCCCc1ccc(S(=O)(=O)Nc2nnc(C)s2)cc1	-2.9%	-14.2%	/	-3.5%	1.4%
Cc1ccc(-c2nc3ccccc3[nH]2)cc1NC(=O)/C=C/c1ccco1	-3.4%	8.49µM*	7.4%	23.5%	?
Cc1cc(C(=O)Nc2ccc3[nH]ccc3c2)no1	?	10.7µM*	/	2.24µM*	2.82µM*
CCOCC(=O)Nc1nc2ccc(C)cc2s1	?	9.53µM*	10µM*	?	1.78µM*
CN(C)c1ccc(CNc2ccc3c(c2)ncn3C(C)(C)C)cc1	13.3%	8.49µM*	/	-0.9%	-1.1%
SMILES	ELG1 genotoxic	FLuc counter	SMN2 splice up	NPC1 prom act	Rab9 prom act
Cc1ccc(CNC(=O)CSc2ncc(S(=O)(=O)c3ccc(Br)cc3)c(=O)[nH]2)cc1	/	6.75µM*	-1.5%	/	/
CC1CCN(C(=O)Cn2cnc3c(cnn3C(C)(C)C)c2=O)CC1	?	?	15.8µM*	?	3.16µM*
Clc1ccc(OCCCCSc2ncccn2)cc1	-2.0%	?	-17.3%	-3.2%	6.9%
O=C(Cn1c(=O)oc2cc(S(=O)(=O)N3CCCC3)ccc21)Nc1ccc(F)cc1F	/	1.5%	11.5%	/	/
Cc1c(NC(=O)C(C)(C)Oc2ccc(Cl)cc2)cccc1-c1nc2ncccc2o1	/	-7.6%	-22.8%	/	/
CCOc1ccc(C(=O)NC(=S)Nc2cccnc2)cc1	9.5%	?	?	?	2.82µM*
O=C(Nc1ccccc1Cl)C(=O)c1cn(CC(=O)N2CCOCC2)c2ccccc12	?	0.379µM*	/	3.55µM*	2.51µM*
S=C(NCCc1ccc(Cl)cc1)NC1CCCCC1	-7.4%	19µM*	/	3.98µM*	?
Cc1ccc(N2CC(C(=O)Nc3c4c(nn3C(C)(C)C)CS(=O)(=O)C4)CC2=O)cc1 (stereo not given)	1.6%	1.3%	/	-0.6%	0.8%
O=C(N/N=C/c1ccc([N+](=O)[O-])o1)C(=O)Nc1ccc(C(=O)O)cc1	-2.8%	-6.1%	/	2.4%	-3.6%
CSc1ccc(/C=C/C(=O)OCC(=O)NC(C)C)cc1	-1.5%	-11.9%	20.1%	-0.3%	3.4%
CN(C)c1ccc(/C=N/NC(=O)c2ccccn2)cc1	1.16µM*	1.69µM*	/	0.501µM*	0.126µM*
CCOC(=O)c1nnn(CC(=O)Nc2cc(C)cc(C)c2)c1C(=O)OCC	/	3.2%	-3.7%	/	/
C=CCn1c(=O)c(C(=O)NCc2ccccc2Cl)c(O)c2ccccc21	-11.9%	3.1%	/	-2.6%	-0.4%
Clc1ccc(/C=N/N2CCCCC2)cc1	11.7%	10.7µM*	/	11.7%	21.7%
O=C(CCN1C(=O)/C(=C/C=C/c2ccccc2)SC1=S)Nc1ccccn1	16.7%	23.9µM*	/	0.3%	4.8%
O=[N+]([O-])c1cccc(-c2nc(-c3ccccc3)no2)c1	?	1.35µM*	/	6.31µM*	3.98µM*
O=C(N/N=C/c1ccccc1)C1CCCN1C(=O)c1cc([N+](=O)[O-])cc([N+](=O)[O-])c1 (stereo not given)	1.0%	-0.3%	/	-1.7%	-2.5%
Cc1ccc(NC(=O)CCc2c(C)nn(-c3ccc(N4CCOCC4)nn3)c2C)cc1F	11.5%	13.5µM*	/	?	?
COc1ccc(Cc2nnc(SCC(=O)N(C)CC(=O)Nc3ccc(C)cc3)o2)cc1	-7.6%	0.9%	/	-1.5%	-0.6%
CC(C)(C)n1cnc2cc(NC(=O)c3cccs3)ccc21	?	7.57µM*	12.6µM*	2.51µM*	1.26µM*
CNS(=O)(=O)c1cn(CC(=O)N2CCN(c3cccc(C)c3C)CC2)cc1S(=O)(=O)NC	/	2.1%	/	/	/
O=C(NCCc1nc2ccccc2[nH]1)c1ccc(F)cc1	-2.3%	11.4%	/	-3.7%	-1.0%
COCCCn1c(C(=O)NCCN2CCOCC2)cc2c(=O)n3ccccc3nc21	9.8%	2.69µM*	/	-4.0%	-2.4%
Cc1ccccc1N1C(=O)CN(Cc2sccc2C)C1=S	-0.7%	-0.6%	-31.0%	0.9%	-8.8%
C/C(=N\Nc1nncc2ccccc12)c1cccc(OC(F)F)c1	2.91µM*	1.07µM*	/	1µM*	1.12µM*
